Measurements: the supplement of paper PMC8728848
This excerpt belongs to a sample that is enriched for the strongest signals.

Assays:
Assay in all cases: glycan array binding signal (z-score within array); higher = stronger binding
Conditions in all cases: glycan notation: IUPAC condensed, linker removed
Fuc(a1-2)Gal = biological target: Fuc(a1-2)Gal
In short: (§1)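 The binding signal is a Z-score computed within each array and averaged over linkers. Arrays of the same protein sequence at different concentrations or buffers were also averaged together. Data originate from 3228 arrays in the Consortium for Functional Glycomics database, kept only where the protein sequence was available.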

[1] = biological target: Fuc(a1-2)Gal(b1-3)GlcNAc(b1-2)Man(a1-3)[Fuc(a1-2)Gal(b1-3)GlcNAc(b1-2)Man(a1-6)]Man(b1-4)GlcNAc(b1-4)GlcNAc
In short: as §1

[2] = biological target: Fuc(a1-2)Gal(b1-3)[Fuc(a1-4)]GlcNAc(b1-2)Man(a1-3)[Fuc(a1-2)Gal(b1-3)[Fuc(a1-4)]GlcNAc(b1-2)Man(a1-6)]Man(b1-4)GlcNAc(b1-4)[Fuc(a1-6)]GlcNAc(b1-4)[Fuc(a1-6)]GlcNAc
In short: as §1

[3] = biological target: Fuc(a1-2)Gal(b1-4)[Fuc(a1-3)]GlcNAc(b1-2)[Fuc(a1-2)Gal(b1-4)[Fuc(a1-3)]GlcNAc(b1-4)]Man(a1-3)[Fuc(a1-2)Gal(b1-4)[Fuc(a1-3)]GlcNAc(b1-2)Man(a1-6)]Man(b1-4)GlcNAc(b1-4)GlcNAc
In short: as §1

[4] = biological target: Fuc(a1-2)Gal(b1-4)[Fuc(a1-3)]GlcNAc(b1-3)Gal(b1-4)[Fuc(a1-3)]GlcNAc(b1-3)Gal(b1-4)[Fuc(a1-3)]GlcNAc
In short: as §1

Fuc(a1-2)Gal6S(b1-4)Glc = biological target: Fuc(a1-2)Gal6S(b1-4)Glc
In short: as §1

[5] = biological target: Fuc(a1-2)[Gal(a1-3)]Gal(b1-3)GlcNAc(b1-2)Man(a1-3)[Fuc(a1-2)[Gal(a1-3)]Gal(b1-3)GlcNAc(b1-2)Man(a1-6)]Man(b1-4)GlcNAc(b1-4)[Fuc(a1-6)]GlcNAc
In short: as §1

[6] = biological target: Fuc(a1-2)[Gal(a1-3)]Gal(b1-4)GlcNAc
In short: as §1

[7] = biological target: Fuc(a1-2)[Gal(a1-3)]Gal(b1-4)GlcNAc(b1-2)Man
In short: as §1

[8] = biological target: Fuc(a1-2)[GalNAc(a1-3)]Gal(b1-4)GlcNAc(b1-2)Man
In short: as §1

[9] = biological target: Fuc(a1-2)[GalNAc(a1-3)]Gal(b1-4)GlcNAc(b1-3)GalNAc
In short: as §1

[10] = biological target: Fuc(a1-3)[Gal(b1-4)]GlcNAc(b1-6)[Gal(b1-3)GlcNAc(b1-3)]Gal(b1-4)Glc
In short: as §1

[11] = biological target: Fuc(a1-3)[Gal3S(b1-4)]GlcNAc
In short: as §1

Gal(a1-4)Gal(b1-4)Glc = biological target: Gal(a1-4)Gal(b1-4)Glc
In short: as §1

Gal(b1-3)GlcNAc = biological target: Gal(b1-3)GlcNAc
In short: as §1

[12] = biological target: Gal(b1-3)GlcNAc(a1-6)Gal(b1-4)GlcNAc
In short: as §1

[13] = biological target: Gal(b1-3)GlcNAc(b1-2)Man(a1-3)[Gal(b1-3)GlcNAc(b1-2)Man(a1-6)]Man(b1-4)GlcNAc(b1-4)GlcNAc
In short: as §1

[14] = biological target: Gal(b1-3)GlcNAc(b1-2)Man(a1-3)[Gal(b1-3)GlcNAc(b1-2)Man(a1-6)]Man(b1-4)GlcNAc(b1-4)[Fuc(a1-6)]GlcNAc
In short: as §1

[15] = biological target: Gal(b1-3)GlcNAc(b1-3)Gal(b1-3)GlcNAc
In short: as §1

[16] = biological target: Gal(b1-3)GlcNAc(b1-3)Gal(b1-4)GlcNAc
In short: as §1

[17] = biological target: Gal(b1-3)GlcNAc(b1-3)Gal(b1-4)GlcNAc(b1-2)[Gal(b1-3)GlcNAc(b1-3)Gal(b1-4)GlcNAc(b1-6)]Man(a1-6)[Gal(b1-3)GlcNAc(b1-3)Gal(b1-4)GlcNAc(b1-2)Man(a1-3)]Man(b1-4)GlcNAc(b1-4)[Fuc(a1-6)]GlcNAc
In short: as §1

[18] = biological target: Gal(b1-3)GlcNAc(b1-3)Gal(b1-4)GlcNAc(b1-3)Gal(b1-4)GlcNAc(b1-2)[Gal(b1-3)GlcNAc(b1-3)Gal(b1-4)GlcNAc(b1-3)Gal(b1-4)GlcNAc(b1-6)]Man(a1-6)[Gal(b1-3)GlcNAc(b1-3)Gal(b1-4)GlcNAc(b1-3)Gal(b1-4)GlcNAc(b1-2)Man(a1-3)]Man(b1-4)GlcNAc(b1-4)[Fuc(a1-6)]GlcNAc
In short: as §1

[19] = biological target: Gal(b1-3)[Fuc(a1-4)]GlcNAc(b1-3)Gal(b1-4)[Fuc(a1-3)]GlcNAc
In short: as §1

[20] = biological target: Gal(b1-3)[Neu5Ac(b2-6)]GalNAc
In short: as §1

[21] = biological target: Gal(b1-4)GlcNAc(b1-3)Gal(b1-4)GlcNAc
In short: as §1

[22] = biological target: Gal(b1-4)GlcNAc(b1-3)Gal(b1-4)GlcNAc(b1-2)Man(a1-3)[Gal(b1-4)GlcNAc(b1-3)Gal(b1-4)GlcNAc(b1-2)Man(a1-6)]Man(b1-4)GlcNAc(b1-4)[Fuc(a1-6)]GlcNAc
In short: as §1

[23] = biological target: Gal(b1-4)GlcNAc(b1-3)Gal(b1-4)GlcNAc(b1-3)Gal(b1-4)GlcNAc(b1-3)Gal(b1-4)GlcNAc(b1-2)Man(a1-3)[Gal(b1-4)GlcNAc(b1-3)Gal(b1-4)GlcNAc(b1-3)Gal(b1-4)GlcNAc(b1-3)Gal(b1-4)GlcNAc(b1-2)Man(a1-6)]Man(b1-4)GlcNAc(b1-4)GlcNAc
In short: as §1

[24] = biological target: Gal(b1-4)GlcNAc(b1-3)Gal(b1-4)GlcNAc(b1-3)Gal(b1-4)GlcNAc(b1-3)Gal(b1-4)GlcNAc(b1-2)Man(a1-3)[Gal(b1-4)GlcNAc(b1-3)Gal(b1-4)GlcNAc(b1-3)Gal(b1-4)GlcNAc(b1-3)Gal(b1-4)GlcNAc(b1-2)Man(a1-6)]Man(b1-4)GlcNAc(b1-4)[Fuc(a1-6)]GlcNAc
In short: as §1

[25] = biological target: Gal(b1-4)GlcNAc(b1-3)Gal(b1-4)GlcNAc(b1-3)Gal(b1-4)GlcNAc(b1-3)Gal(b1-4)GlcNAc(b1-2)[Gal(b1-4)GlcNAc(b1-3)Gal(b1-4)GlcNAc(b1-3)Gal(b1-4)GlcNAc(b1-3)Gal(b1-4)GlcNAc(b1-6)]Man(a1-6)[Gal(b1-4)GlcNAc(b1-3)Gal(b1-4)GlcNAc(b1-3)Gal(b1-4)GlcNAc(b1-3)Gal(b1-4)GlcNAc(b1-2)Man(a1-3)]Man(b1-4)GlcNAc(b1-4)[Fuc(a1-6)]GlcNAc
In short: as §1

[26] = biological target: Gal(b1-4)GlcNAc(b1-3)Gal(b1-4)GlcNAc(b1-3)Gal(b1-4)GlcNAc(b1-3)Gal(b1-4)GlcNAc(b1-3)Gal(b1-4)GlcNAc(b1-2)[Gal(b1-4)GlcNAc(b1-3)Gal(b1-4)GlcNAc(b1-3)Gal(b1-4)GlcNAc(b1-3)Gal(b1-4)GlcNAc(b1-3)Gal(b1-4)GlcNAc(b1-6)]Man(a1-6)[Gal(b1-4)GlcNAc(b1-3)Gal(b1-4)GlcNAc(b1-3)Gal(b1-4)GlcNAc(b1-3)Gal(b1-4)GlcNAc(b1-3)Gal(b1-4)GlcNAc(b1-2)Man(a1-3)]Man(b1-4)GlcNAc(b1-4)[Fuc(a1-6)]GlcNAc
In short: as §1

B1: SGC, Q9M345 (protein)
chain: QNLNFTYNGFHPPLTDISLQGLATVTPNGLLKLTNTSVQKTGHAFCTERIRFKDSQNGNVSSFSTTFVFAIHSQIPTLSGHGIAFVVAPTLGLPFALPSQYIGLFNISNNGNDTNHIFAVEFDTIQSSEFGDPNDNHVGIDLNGLRSANYSTAGYRDDHDKFQNLSLISRKRIQVWIDYDNRSHRIDVTVAPFDSDKPRKPLVSYVRDLSSILLEDMYVGFSSATGSVLSEHFLVGWSFRLNGEAPMLSLSKLPKLPRFEPRRIS
How did the “glycan array binding signal (z-score)” value (Fuc(a1-2)Gal) turn out when B1 was run?
The value was -0.354.

What about the “glycan array binding signal (z-score)” value [1] of the same binder?
The value was 3.64.

What about the “glycan array binding signal (z-score)” value [2] of the same binder?
The value was -0.292.

And the “glycan array binding signal (z-score)” value [3]?
The value was -0.12.

And the “glycan array binding signal (z-score)” value [4]?
Its value is -0.332.

What about the “glycan array binding signal (z-score)” value (Fuc(a1-2)Gal6S(b1-4)Glc) of the same binder?
The value was -0.377.

What about the “glycan array binding signal (z-score)” value [5] of the same binder?
The value was -0.4.

And the “glycan array binding signal (z-score)” value [6]?
The value was -0.374.

And the “glycan array binding signal (z-score)” value [7]?
Its value is -0.352.

And the “glycan array binding signal (z-score)” value [8]?
The value was -0.4.

What about the “glycan array binding signal (z-score)” value [9] of the same binder?
The value was -0.344.

And the “glycan array binding signal (z-score)” value [10]?
Its value is -0.291.

And the “glycan array binding signal (z-score)” value [11]?
The value was -0.299.

What about the “glycan array binding signal (z-score)” value (Gal(a1-4)Gal(b1-4)Glc) of the same binder?
The value was -0.292.

And the “glycan array binding signal (z-score)” value (Gal(b1-3)GlcNAc)?
Its value is -0.208.

And the “glycan array binding signal (z-score)” value [12]?
The value was 0.154.

And the “glycan array binding signal (z-score)” value [13]?
Its value is 3.77.

And the “glycan array binding signal (z-score)” value [14]?
The value was 6.74.

And the “glycan array binding signal (z-score)” value [15]?
Its value is 0.723.

What about the “glycan array binding signal (z-score)” value [16] of the same binder?
The value was -0.434.

And the “glycan array binding signal (z-score)” value [17]?
Its value is 5.28.

And the “glycan array binding signal (z-score)” value [18]?
Its value is 4.72.

And the “glycan array binding signal (z-score)” value [19]?
Its value is -0.357.

What about the “glycan array binding signal (z-score)” value [20] of the same binder?
Its value is -0.305.

What about the “glycan array binding signal (z-score)” value [21] of the same binder?
Its value is -0.296.

And the “glycan array binding signal (z-score)” value [22]?
The value was 4.81.

And the “glycan array binding signal (z-score)” value [23]?
The value was 4.57.

And the “glycan array binding signal (z-score)” value [24]?
The value was 5.27.

And the “glycan array binding signal (z-score)” value [25]?
The value was 8.45.

And the “glycan array binding signal (z-score)” value [26]?
Its value is 5.39.
